Reference: the supplement of paper PMC8728848
The sample as a whole holds a higher share of the strongest signals than the screen did.

Assays:
Assay in all cases: glycan array binding signal (z-score within array); higher = stronger binding
Conditions in all cases: glycan notation: IUPAC condensed, linker removed
Gal6S(b1-4)Glc6S = biological target: Gal6S(b1-4)Glc6S
Procedure, shortened: (§1)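 Negative Z-scores can be read as non-binding. The Z-score is calculated within each array and then averaged across arrays of one protein sequence at different concentrations or buffers and across linkers. Arrays, 3228 in all, were curated from the Consortium for Functional Glycomics database and kept only where the protein sequence was available.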

Gal6S(b1-4)GlcNAc = biological target: Gal6S(b1-4)GlcNAc
Procedure, shortened: as §1

GalNAc(a1-3)Gal = biological target: GalNAc(a1-3)Gal
Procedure, shortened: as §1

GalNAc(a1-3)GalNAc = biological target: GalNAc(a1-3)GalNAc
Procedure, shortened: as §1

GalNAc(b1-3)GalNAc = biological target: GalNAc(b1-3)GalNAc
Procedure, shortened: as §1

GalNAc(b1-4)Gal(b1-4)Glc = biological target: GalNAc(b1-4)Gal(b1-4)Glc
Procedure, shortened: as §1

Glc(b1-4)Glc = biological target: Glc(b1-4)Glc
Procedure, shortened: as §1

[1] = biological target: GlcNAc(a1-4)Gal(b1-4)GlcNAc
Procedure, shortened: as §1

[2] = biological target: GlcNAc(a1-4)Gal(b1-4)GlcNAc(b1-3)Gal(b1-4)GlcNAc(b1-3)Gal(b1-4)GlcNAc
Procedure, shortened: as §1

[3] = biological target: GlcNAc(a1-4)Gal(b1-4)GlcNAc(b1-3)Gal(b1-4)[Fuc(a1-3)]GlcNAc(b1-3)Gal(b1-4)[Fuc(a1-3)]GlcNAc
Procedure, shortened: as §1

[4] = biological target: GlcNAc(b1-3)Gal(b1-4)GlcNAc(b1-2)Man(a1-3)[GlcNAc(b1-3)Gal(b1-4)GlcNAc(b1-2)Man(a1-6)]Man(b1-4)GlcNAc(b1-4)[Fuc(a1-6)]GlcNAc
Procedure, shortened: as §1

[5] = biological target: GlcNAc(b1-4)GlcNAc(b1-4)GlcNAc
Procedure, shortened: as §1

[6] = biological target: GlcNAc(b1-4)[GlcNAc(b1-6)]GalNAc
Procedure, shortened: as §1

Kdn(a2-6)Gal(b1-4)GlcNAc = biological target: Kdn(a2-6)Gal(b1-4)GlcNAc
Procedure, shortened: as §1

[7] = biological target: Man(a1-2)Man(a1-3)[Man(a1-2)Man(a1-6)]Man
Procedure, shortened: as §1

[8] = biological target: Neu5Ac(a2-3)Gal(b1-3)GalNAc
Procedure, shortened: as §1

[9] = biological target: Neu5Ac(a2-3)Gal(b1-3)GalNAc(b1-4)[Neu5Ac(a2-8)Neu5Ac(a2-3)]Gal(b1-4)Glc
Procedure, shortened: as §1

[10] = biological target: Neu5Ac(a2-3)Gal(b1-3)GlcNAc(b1-3)GalNAc
Procedure, shortened: as §1

[11] = biological target: Neu5Ac(a2-3)Gal(b1-3)[Fuc(a1-4)]GlcNAc(b1-3)Gal(b1-3)[Fuc(a1-4)]GlcNAc
Procedure, shortened: as §1

[12] = biological target: Neu5Ac(a2-3)Gal(b1-4)[Fuc(a1-3)]GlcNAc(b1-2)Man
Procedure, shortened: as §1

[13] = biological target: Neu5Ac(a2-3)Gal6S(b1-4)GlcNAc
Procedure, shortened: as §1

Neu5Ac(a2-6)Gal(b1-4)Glc = biological target: Neu5Ac(a2-6)Gal(b1-4)Glc
Procedure, shortened: as §1

[14] = biological target: Neu5Ac(a2-6)Gal(b1-4)GlcNAc(b1-2)Man(a1-3)[Neu5Ac(a2-6)Gal(b1-4)GlcNAc(b1-2)Man(a1-6)]Man(b1-4)GlcNAc(b1-4)GlcNAc
Procedure, shortened: as §1

[15] = biological target: Neu5Ac(a2-6)Gal(b1-4)GlcNAc(b1-2)[Neu5Ac(a2-6)Gal(b1-4)GlcNAc(b1-4)]Man(a1-3)[GlcNAc(b1-4)][Neu5Ac(a2-6)Gal(b1-4)GlcNAc(b1-4)Man(a1-6)]Man(b1-4)GlcNAc(b1-4)GlcNAc
Procedure, shortened: as §1

[16] = biological target: Neu5Ac(a2-6)Gal(b1-4)GlcNAc(b1-3)Gal(b1-3)GlcNAc
Procedure, shortened: as §1

[17] = biological target: Neu5Ac(a2-6)Gal(b1-4)GlcNAc(b1-3)Gal(b1-4)GlcNAc(b1-3)Gal(b1-4)GlcNAc(b1-2)Man(a1-3)[Neu5Ac(a2-6)Gal(b1-4)GlcNAc(b1-3)Gal(b1-4)GlcNAc(b1-3)Gal(b1-4)GlcNAc(b1-2)Man(a1-6)]GalNAc
Procedure, shortened: as §1

[18] = biological target: Neu5Ac(a2-6)Gal(b1-4)GlcNAc(b1-3)Gal(b1-4)GlcNAc(b1-6)[Gal(b1-3)]GalNAc
Procedure, shortened: as §1

[19] = biological target: Neu5Ac(a2-8)Neu5Ac(a2-3)Gal(b1-3)GalNAc(b1-4)[Neu5Ac(a2-8)Neu5Ac(a2-3)]Gal(b1-4)Glc
Procedure, shortened: as §1

[20] = biological target: Neu5Ac(a2-8)Neu5Ac(a2-8)Neu5Ac(a2-8)Neu5Ac(a2-3)[GalNAc(b1-4)]Gal(b1-4)Glc
Procedure, shortened: as §1

[21] = biological target: Neu5Gc(a2-3)Gal(b1-4)[Fuc(a1-3)]GlcNAc
Procedure, shortened: as §1

B1: Gal 10 (Homo sapiens), Q05315 (protein)
chain: MSLLPVPYTEAASLSTGSTVTIKGRPLVCFLNEPYLQVDFHTEMKEESDIVFHFQVCFGRRVVMNSREYGAWKQQVESKNMPFQDGQEFELSISVLPDKYQVMVNGQSSYTFDHRIKPEAVKMVQVWRDISLTKFNVSYLKR
- glycan array binding signal (z-score) (Gal6S(b1-4)Glc6S): -0.014
- glycan array binding signal (z-score) (Gal6S(b1-4)GlcNAc): -0.568
- glycan array binding signal (z-score) (GalNAc(a1-3)Gal): -0.104
- glycan array binding signal (z-score) (GalNAc(a1-3)GalNAc): -0.834
- glycan array binding signal (z-score) (GalNAc(b1-3)GalNAc): -0.693
- glycan array binding signal (z-score) (GalNAc(b1-4)Gal(b1-4)Glc): 2.27
- glycan array binding signal (z-score) (Glc(b1-4)Glc): -0.17
- glycan array binding signal (z-score) [1]: -0.744
- glycan array binding signal (z-score) [2]: 0.459
- glycan array binding signal (z-score) [3]: 3.48
- glycan array binding signal (z-score) [4]: -0.014
- glycan array binding signal (z-score) [5]: -0.449
- glycan array binding signal (z-score) [6]: -0.956
- glycan array binding signal (z-score) (Kdn(a2-6)Gal(b1-4)GlcNAc): 0.098
- glycan array binding signal (z-score) [7]: -0.68
- glycan array binding signal (z-score) [8]: -0.079
- glycan array binding signal (z-score) [9]: 0.255
- glycan array binding signal (z-score) [10]: -0.378
- glycan array binding signal (z-score) [11]: 1.14
- glycan array binding signal (z-score) [12]: 2.57
- glycan array binding signal (z-score) [13]: -0.415
- glycan array binding signal (z-score) (Neu5Ac(a2-6)Gal(b1-4)Glc): -0.381
- glycan array binding signal (z-score) [14]: 0.509
- glycan array binding signal (z-score) [15]: 2.9
- glycan array binding signal (z-score) [16]: -0.312
- glycan array binding signal (z-score) [17]: 3.41
- glycan array binding signal (z-score) [18]: -0.176
- glycan array binding signal (z-score) [19]: -0.741
- glycan array binding signal (z-score) [20]: 0.562
- glycan array binding signal (z-score) [21]: 0.205
